Here are results for 14 compounds from PubChem BioAssay (NCATS).

Records with an inconclusive call do not appear. Entries that show only a call come without a potency. Calls of active or inactive are those of the source. Calls follow the shape of the full dose curve.
Potency is read from the fitted curve at half-maximal effect.

The assay in a line: Primary qHTS for Huh7 cytotoxicity: counterscreen for inhibitors of MERS-S pseudotyped particle cell entry (AID 1479147). To be noted: cell viability read-out; series mostly up to 57.1 µM.
Regarding `CN1CCN(CCCN2c3ccccc3Sc3ccccc32)CC1`, the Potency was 31.6 µM (active).

For the compound `CS(=O)(=O)c1ccc([C@@H](O)[C@@H](COC(=O)CN)NC(=O)C(Cl)Cl)cc1`, the Potency result was “inactive”.

As for `Cc1c(OCC(F)(F)F)ccnc1C[S@@](=O)c1nc2ccccc2[nH]1`, the Potency entry was “inactive”.

`CC1(C)C(C=C(Cl)Cl)C1C(=O)OCc1cccc(Oc2ccccc2)c1` (centres undefined): the Potency result is “inactive”.

With `CC1(C)S[C@H]2[C@H](NC(=O)[C@@H](N)c3ccc(O)cc3)C(=O)N2[C@H]1C(=O)O`, the Potency result was “inactive”.

As to `CCCCCCCCCCCCCCCC(=O)OCC=C(C)C=CC=C(C)C=CC1=C(C)CCCC1(C)C`, the Potency result was “inactive”.

Regarding `CC/C=C\C/C=C\C/C=C\C/C=C\C/C=C\C/C=C\CCC(=O)O`, the Potency entry was “inactive”.

Regarding `C[C@@](Cc1ccc(O)c(O)c1)(NN)C(=O)O`, the Potency entry was “inactive”.

Consider `C[S+](CC[C@H](N)C(=O)O)C[C@H]1O[C@@H](n2cnc3c(N)ncnc32)[C@H](O)[C@H]1O` (some centres undefined), for which the Potency entry was “inactive”.

Take `CC/C=C\C/C=C\C/C=C\C/C=C\C/C=C\CCCC(=O)O`: the Potency result was “inactive”.

As for `C=C[C@H]1CN2CC[C@H]1C[C@H]2[C@H](O)c1ccnc2ccccc12`, the Potency entry is “inactive”.

Turning to `C[C@]12C=CC(=O)C=C1CC[C@@H]1[C@@H]2[C@@H](O)C[C@@]2(C)[C@H]1CC[C@]2(O)C(=O)COC(=O)c1cccc(S(=O)(=O)O)c1`, the Potency result was “inactive”.

With `CC(C)(C)C(=O)OCC(=O)[C@H]1CC[C@H]2[C@@H]3CCC4=CC(=O)CC[C@]4(C)[C@H]3CC[C@]12C`, the Potency entry is “inactive”.

Consider `CC(=O)OCC(=O)[C@@]1(O)CC[C@H]2[C@@H]3C[C@H](C)C4=CC(=O)C=C[C@]4(C)[C@H]3[C@@H](O)C[C@@]21C`, for which the Potency result was “inactive”.
